The source of these data is PubChem BioAssay.

The structures appear in SMILES notation. Where “and” joins values, the source holds several entries; their conditions need not be identical. Equal values may be shown once. Calls of active or inactive are those of the source. Unless noted, no rule for the calls is given here.

Assay [1] can be described thus: kinase inhibitors against Plasmodium liver-stage infection, cell-based, known kinase inhibitor set, luminescence, hepatoma host viability (AID 624392).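 Also: infected cells incubated roughly two days before readout.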 The settings on record: Plasmodium liver stage in hepatoma cells, luciferase luminescence, concentration not given here; liver cell % of control: measured here: host liver cell viability; parasite % of control: stronger effect = lower value.

Assay [2] relates to Hepatitis C virus NS3 helicase. Kind of assay: HCV NS3 helicase inhibitors, primary screen, biochemical, fluorescence polarization, LOPAC1280 library (AID 687035; in the data active = inhibition above about 37%). The note with it: Purified HCV NS3 helicase, Cy5-dT15 ssDNA binding fluorescence polarization; stronger effect = higher value; concentration not given here.
Assay [3] can be described thus: Cy5 fluorescence quenching or enhancement artefacts, artefact control for HCV NS3 helicase inhibitor project, biochemical, LOPAC1280 (AID 687037). The note with it: Cy5-DNA-NS3h complex fluorescence interference counterscreen.

For the compound `COc1ccc(CNc2nc(NCc3ccc(OC)cc3)c3[nH]cnc3n2)cc1`, in assay [1], the liver cell % of control worked out at 92.9% and the parasite % of control was 590% (inactive).
As to `Cc1ccc(C(=O)Nc2cccc(C(F)(F)F)c2)cc1Nc1cnccn1`, in assay [1], the liver cell % of control worked out at 98.3% and the parasite % of control was 23.7% (inactive).
Turning to `Nc1ccccc1CNc1nc(NCCO)nc2c1ncn2CCN1CCOCC1`, in assay [1], the liver cell % of control was determined as 100% and the parasite % of control was 125% (inactive).
`CS(=O)(=O)Nc1ccc(-c2cc(C=C3SC(N)=NC3=O)c[nH]c2=O)cc1`: in assay [1], the liver cell % of control was 97.7% and the parasite % of control is 127% (inactive).
In the same order, the values of `C=CC(=O)Nc1cccc(Oc2ncnc3[nH]cc(-c4cnc5ccccc5c4)c23)c1` are 100% and 112% (inactive).
The corresponding values for `C=CC(=O)Nc1ccc(Nc2ccnc(Nc3ccc(N4CCN(C)CC4)cc3)n2)cc1` are 105% and 124% (inactive).
The corresponding values for `Cc1ccc(-c2c(C(=O)CCl)n(CCO)c3ncnc(N)c23)cc1` are 90.7% and 86.5% (inactive).
With `CCN1CCN(Cc2ccc(NC(=O)c3ccc(C)c(NC(=O)c4ccnnc4)c3)cc2C(F)(F)F)CC1`, in assay [1], the liver cell % of control turned out to be 104% and the parasite % of control was 100% (inactive).
On to `CC(C)n1cnc2c(Nc3cccc(Cl)c3)nc(N(CCO)CCCO)nc21`, for which, in assay [1], the liver cell % of control is 81.2% and the parasite % of control is 381% (inactive).
The corresponding values for `CCN1CCN(Cc2ccc(NC(=O)c3cc(NC(=O)c4cnn(-c5ccccc5)c4N)cc(OC)c3)cc2C(F)(F)F)CC1` are 109% and 130% (inactive).
In the same order, the values of `Cc1cn(-c2cc(C(=O)Nc3ccc(C)c(NC(=O)N4CCNC4=O)c3)cc(C(F)(F)F)c2)cn1` are 98.1% and 72.3% (inactive).
The corresponding values for `CN(C)CCCNc1ccc(-c2cc(Nc3cccc(Cl)c3)ncn2)cn1` are 94.9% and 108% (inactive).
With `CCN1CCN(Cc2ccc(NC(=O)c3ccc(C)c(NC(=O)c4c[nH]c5cc(C(F)(F)F)ccc5c4=O)c3)cc2C(F)(F)F)CC1`, in assay [1], the liver cell % of control was 45.6% and the parasite % of control is 4.19% (active).
As for `Cn1cc(C=C2C(=O)Nc3cccnc32)c2ccccc21`, in assay [1], the liver cell % of control was 314% and 107% and 104%; the parasite % of control was 4.91% (inactive) and 51.8% (inactive) and 41.5% (inactive).
As to `O=C(Nc1cccc(-c2csc(Nc3ccccc3)n2)c1)c1cc([N+](=O)[O-])cc(C(F)(F)F)c1`, in assay [1], the liver cell % of control is 92.9% and the parasite % of control is 168% (inactive).
In the same order, the values of `C=CC(=O)Nc1ccc(Nc2nc(NC3CCC(N(C)C)CC3)nc3c2ncn3C(C)C)cc1` (stereo not drawn) are 57.1% and 6.69% (inactive).
Regarding `C=CC(=O)Nc1ccc(N(C)c2ccnc(Nc3ccc(N4CCN(C)CC4)cc3)n2)cc1`, in assay [1], the liver cell % of control was determined as 107% and the parasite % of control is 27.8% (inactive).
As for `CN(c1ccccc1CNc1nc(Nc2ccc3c(c2)CC(=O)N3)ncc1C(F)(F)F)S(C)(=O)=O`, in assay [1], the liver cell % of control is 53.6% and 51.8% and 95%; the parasite % of control was 7.61% (inactive) and 53% (inactive) and 167% (inactive).
As to `CC(C)ON([C@@H](C(=O)NO)C(C)C)S(=O)(=O)c1ccc(-c2ccccc2)cc1`, in assay [2], the inhibition was -1% (inactive). Moreover, the fluorescence ratio (interference) in assay [3] is 0.9 (inactive).
Regarding `CCN1CCN(Cc2ccc(NC(=O)c3cc(NC(=O)c4ccno4)cc(OC)c3)cc2C(F)(F)F)CC1`, in assay [1], the liver cell % of control was 99.7% and the parasite % of control was 75.7% (inactive).
For `O=C(Nc1ccc(-c2csc(Nc3ccc(Cl)cc3)n2)cc1)c1ccccc1`, in assay [1], the liver cell % of control worked out at 103% and the parasite % of control was 110% (inactive).
For `CC(=O)N[C@H]1[C@H]([C@H](O)[C@H](O)CO)OC(C(=O)O)=C[C@@H]1O`, the inhibition in assay [2] is 2% (inactive). Besides, the fluorescence ratio (interference) in assay [3] was 1 (inactive).
Turning to `O=C(Nc1cccc(-c2csc(Nc3cccc(C(F)(F)F)c3)n2)c1)c1ccccc1`, in assay [1], the liver cell % of control came out at 97.7% and the parasite % of control was 68.7% (inactive).
In the same order, the values of `O=C(Nc1cccc(-c2csc(Nc3ccc(Cl)cc3)n2)c1)c1cccc(C(F)(F)F)c1` are 97.6% and 115% (inactive).
Regarding `NC1=NC(=O)C(=Cc2ccc(-c3ccc(S(N)(=O)=O)cc3)o2)S1`, in assay [1], the liver cell % of control is 104% and the parasite % of control was 97.3% (inactive).
Regarding `CN(C)c1nc2c(Br)c(Br)c(Br)c(Br)c2[nH]1`, the inhibition in assay [2] was 1% (inactive). In addition, the fluorescence ratio (interference) in assay [3] is 1 (inactive).
As for `CCN1CCN(Cc2ccc(NC(=O)c3cc(NC(=O)c4cncc(-c5ccc(C#N)cc5)c4)cc(OC)c3)cc2C(F)(F)F)CC1`, in assay [1], the liver cell % of control turned out to be 77.4% and the parasite % of control is 95.5% (inactive).
Turning to `CN(C)CC=CC(=O)Nc1cccc(-c2c[nH]c3ncnc(Oc4ccc(NC(=O)CC(=O)Nc5ccc(F)cc5)cc4F)c23)c1`, in assay [1], the liver cell % of control worked out at 96.3% and the parasite % of control is 155% (inactive).
`Cc1cc(C(=O)Nc2cc(Nc3ccc4c(C=Cc5ccccn5)n[nH]c4c3)ccc2F)n(C)n1`: in assay [1], the liver cell % of control is 75.4% and 84.5% and 95.8%; the parasite % of control is 17.4% (inactive) and 18.3% (inactive) and 40.1% (inactive).
